About 11,000 (3.1%) of roughly 360,000 compounds were called active. Not shown: some 2% with an inconclusive outcome. This is one part of a sample in which actives are shown more often than they occur. Values without a mark were called inactive. Rule as the data show it: active = fluorescence intensity above about 16000; inconclusive = no clear call, values can overlap the other calls; inactive = below that.
test: counter-screen for toxin protease inhibitors: compound fluorescence, primary screen, artefact control for toxin protease inhibitor project, biochemical, multiplex microsphere, HTS (AID 624483); conditions: compound autofluorescence counterscreen, microsphere flow cytometry; hits give high values

SMILES	fluorescence intensity
C/C=C/C(=O)Nc1ccc(N2CCN(c3ccc(C(F)(F)F)cn3)CC2)nc1	5380
O=c1[nH]c(=O)n(CCc2ccc(F)cc2)c(O)c1/C=N/N1CCCCC1	3680
CCOC1=C2CN(S(=O)(=O)c3ccc(C)cc3)[C@H](c3cccs3)C[C@H]2[C@H]2C(=O)N(c3ccccc3)C(=O)[C@H]2C1	6240
CCOC(=O)N1CCC(NC(=O)Cc2cn(C)c3ccccc23)CC1	2810
Cc1c(C(C)CCCO)oc(=O)c2c1Oc1c(C)c(C(C)C[C@@H](C)O)oc(=O)c1C2 (stereo partly drawn)	3640
CCNC(=O)C1(C)CCCN(C(=O)c2ccc3ccccc3n2)C1 (stereo not drawn)	2790
COc1ccc(C2OCC3(CO2)SC(=O)NC3=O)cc1OC (stereo not drawn)	2510
C#CC(C)(C)NC(=O)CSc1nc2c(c(=O)n(C)c(=O)n2C)n1CCCC	5580
CCOC(=O)C1=CC[C@@H](c2ccncc2)N(S(=O)(=O)c2ccc(C)cc2)C1	6280
Cc1nc([N+](=O)[O-])cn1CC(=O)Nc1ccc(Cl)cc1	3080
O=C(COc1ccc(S(=O)(=O)Nc2cccc(C(F)(F)F)c2)cc1)N1CCOCC1	4570
COc1ccc(-n2c(=O)[nH]c3cc(C(=O)NCCc4ccc(OC)c(OC)c4)ccc3c2=O)c(OC)c1	3790
O=C1Nc2ccccc2NC(c2ccc3c(c2)OCO3)=C1N(Cc1ccc(F)cc1)C(=O)c1ccco1	5250
COc1c(C)cc(C(O)c2ncc(-c3cccc(C(F)(F)F)c3)[nH]2)cc1C (stereo not drawn)	2880
c1nnc2c3c4c(sc3ncn12)CCC4	23300 (active)
CCOc1ccc(OCC)c(NC(=O)C(NS(=O)(=O)c2ccc3c(c2)oc(=O)n3C)C(C)C)c1 (stereo not drawn)	20600 (active)
COc1ccc(-c2nc3ccc(Br)cn3c2Cc2ccc(C)cc2)cc1OC	4350
O=C(NCCc1ccccn1)c1ccc(COc2ccccc2)o1	19400 (active)
O=C1COc2ccc(NC(=O)N3CCN(c4ccc(F)cc4)CC3)cc2N1	22400 (active)
Cc1noc(C)c1C(=O)OCC(=O)N1CCN(S(=O)(=O)c2ccc3ccccc3c2)CC1	4540
c1ccc(C[C@H]2CNCCN2CCC23CC4CC(CC(C4)C2)C3)cc1	3210
Cc1ccc(SCCSc2ncccn2)cc1	4180
O=C(Nc1ccc(OCCO)cc1)c1csc([C@H]2C[C@H](O)[C@@H](CO)O2)n1	4100
COC(=O)C1C(=O)CC(C)(O)C(C(=O)OC)C1c1ccc2c(c1)OCO2 (stereo not drawn)	8340
Cc1ccc(-c2csc(SCC(=O)Nc3cc(C)on3)n2)cc1	17800 (active)

SMILES	fluorescence intensity
O=C(O)c1ccc(NC(=O)c2cccs2)cc1	23200 (active)
CCOC(=O)c1cc(-c2nnc(-c3cc(OC)c(OC)c(OC)c3)o2)c(C)nc1C	3800
O=C(Nc1ccccc1C(=O)N1CCCCCC1)c1ccccc1Cl	6360
COc1ccc2c(CC(=O)NNC(=O)c3ccccc3F)coc2c1	2950
CC1(C2CC2)NC(=O)N(CC(=O)N2CCN(c3ccccc3F)CC2)C1=O (stereo not drawn)	2860
O=C(c1ccc2c(c1)OCCO2)C1CCN(S(=O)(=O)c2cccc(F)c2)CC1	17000 (active)
COC(=O)c1ccc2nc(-c3ccc(OC)c(OC)c3)c(Cc3ccccc3)n2c1	4370
CC(C)CCNC(=O)c1[nH]c(C(F)(F)F)nc1-c1ccccc1	5980
COc1ccc(CC(N)c2csc(NC(=O)Nc3ccc(C(C)C)cc3)n2)cc1 (stereo not drawn)	3480
COc1ccc(C(=O)NCC[N+](C)(C)C)cc1	5780
COCCCNC(=O)CNC(=S)N(Cc1cc(OC)c(OC)c(OC)c1)C1CCCC1	2570
CCOC(=O)Nc1ccc2c(c1)N(C(=O)CCCl)c1ccccc1[S@]2=O	4240
CSc1nc(-c2ccco2)nn1C(=O)CCc1ccccc1	22700 (active)
COC(=O)c1ccc(C2C(Oc3ccccc3C)C(=O)N2CCc2ccc(OC)c(OC)c2)cc1 (stereo not drawn)	2780
FC(F)(F)COc1nc(N2CCCCC2)nc(N2CCNCC2)n1	2450
CC(C)C[C@@H]1Cc2[nH][nH]c(=O)c2[C@H](CCc2ccccc2)O1	4470
CCCC(C)C(=O)NCc1ccncc1 (stereo not drawn)	2180
COCCNC(=O)c1cc2c(Br)ccc(Br)c2nc1N	4280
C[C@@H]1CN([C@@H](C)CO)C(=O)c2c(c3ccccc3n2C)-c2ccccc2CO[C@H]1CN(C)C(=O)C1CC1	3570
COCCCNc1ccn2nc(-c3ccc(CC(C)C)cc3)cc2n1	3740
O=C(CSc1nnc(-c2ccncc2)n1-c1ccc(Cl)cc1)Nc1ccc(C(=O)O)cc1	3940
COC(=O)c1ccc2nc(C3CCCCC3)c(Cc3cccc(F)c3)n2c1	4850
CC(C)NC(=O)C(=O)NCCN1CCN(S(=O)(=O)c2ccc(Cl)cc2)CC1	10600
CC(=O)Nc1ccc(S(=O)(=O)N2CCC(NC(=O)c3ccccc3)CC2)cc1	3580
CCN(CC)C(=O)CSC1c2ccccc2C(=O)N1c1ccccc1 (stereo not drawn)	23100 (active)

SMILES	fluorescence intensity
COc1ccc(Cl)cc1NC(=O)CN(C)Cc1ccc(OC)c(OC)c1	4460
Cc1ccc2c(=O)oc(N(C)C)nc2c1	2560
Cc1ccccc1OCc1nnc(SCC(=O)N2c3ccccc3Sc3ccc(Cl)cc32)o1	20200 (active)
O=C(NCc1cccnc1)c1cccnc1Sc1ccc(Cl)cc1	16900 (active)
O=C(COc1ccc2c3c(c(=O)oc2c1)CCC3)NC1CCCCC1	9280
CCS(=O)(=O)Nc1ccc(C2=NN(C(C)=O)C(c3cccs3)C2)cc1 (stereo not drawn)	2400
Cc1nc2ccc(NC(=O)C(F)(F)F)cc2o1	21700 (active)
N#CC1=C(N)Oc2cc(O)ccc2C1C1CCCCC1 (stereo not drawn)	4810
CCCCn1c(SCC(=O)NCC2CCCO2)nc2ccc(N3CCOCC3)cc2c1=O (stereo not drawn)	21100 (active)
CC(=O)Nc1cc(-c2ccc(N3CCN(C)CC3)cc2)cn2c(-c3cccc(C(=O)N(C)C)c3)cnc12	2910
CCOc1ccc(NC(=O)CCNC(=O)c2ccc(Br)cc2)cc1	3030
O=C(c1cc(S(=O)(=O)N2CCOCC2)ccc1Cl)N1CCOCC1	5390
CC(=O)NC(c1cccc(F)c1)c1nc(-c2cccc(F)c2)cs1 (stereo not drawn)	2910
O=C1C(=O)N(c2ccccc2)c2ccccc21	22200 (active)
COC(=O)CNC(=O)c1ccc2c(c1)S(=O)(=O)c1ccccc1C2=O	2970
COc1ccc(CNC(=O)C2CC(c3ccc(C(F)(F)F)cc3)=NO2)cc1 (stereo not drawn)	4040
COC(=O)Cc1nc2c(N)nc(N)nc2[nH]c1=O	4130
O=C(Nc1ccc2c(c1)nc1n2CCCCC1)c1cc(S(=O)(=O)N2CCOCC2)ccc1Cl	2940
CN(C)S(=O)(=O)c1ccc(C(=O)NCCN=C2NS(=O)(=O)c3ccccc32)cc1	3720
O=P(c1cccs1)(c1cccs1)c1cccs1	22500 (active)
COc1ccc(-c2nnn(CC(=O)N(CCO)C(C(=O)NC3CCCC3)c3ccc(F)cc3)n2)cc1 (stereo not drawn)	20700 (active)
C(=C\c1ccccc1)/CSc1nnc(-c2cccnc2)n1Cc1ccco1	23400 (active)
COc1cc(NC(=O)c2ccccc2)c(OC)cc1NC(=O)Cc1ccccc1	4090
O=C(NCCCN1CCCCC1)C1CC(=O)N(CCc2ccccc2)C1 (stereo not drawn)	5320
O=C1OC(NC(=O)c2ccccc2)C(N2CCOCC2)=C1Cl (stereo not drawn)	21900 (active)

SMILES	fluorescence intensity
CC(C)N(C(=O)CSc1nc(COc2ccccc2)nc2ccccc12)C(C)C	3830
CNC(=O)c1ccsc1NC(=O)c1ccc(S(=O)(=O)N2CCOCC2)cc1	2470
CCCC(=O)N1CCC1(C)C(=O)Nc1ccc(-n2cncn2)cc1 (stereo not drawn)	4100
COCCn1c(CN(Cc2ccccc2)Cc2ccccc2)nc2c1c(=O)n(C)c(=O)n2C	5270
COc1ccc(C(=O)CC2C(=O)N(C)C(=O)N(C)C2=O)cc1	3490
CCC(C(=O)Nc1ncccn1)(C(F)(F)F)C(F)(F)F	3150
CCCCn1nnnc1C(c1cc2ccccc2o1)N(C)Cc1ccc(Cl)c(Cl)c1 (stereo not drawn)	5870
Clc1cccc(Cc2c(-c3cccc(Cl)c3)nc3ccc(Cl)cn23)c1	8680
CC(C)Oc1cc(F)ccc1-c1cc(C(=O)Nc2ccc(F)cc2)[nH]n1	2820
COCCCn1c(Cc2csc(Nc3cccc(Cl)c3)n2)nnc1SCC(=O)OC1CCCCC1	3010
CCn1c(SCC(=O)Nc2cc(C)ccc2C)nnc1-c1cnccn1	4580
Cc1ccc(-n2nc3cc(Cl)c(NC(=O)c4ccco4)cc3n2)cc1	20600 (active)
Cc1nc(C(F)(F)F)ccc1C(=O)N1CCC1(C)C(=O)NS(=O)(=O)c1ccccc1 (stereo not drawn)	2950
c1ccc(COc2nsnc2N2CCOCC2)cc1	4190
CCOC(=O)c1cc(NC(=O)c2cccnc2)ccn1	3490
COc1cc(NC(=O)c2cc(-c3ccc(F)cc3OC(C)C)n[nH]2)cc(OC)c1OC	3570
CCOC(=O)C1=CC[C@@H](c2ccccc2)N(S(=O)(=O)c2ccc(C)cc2)[C@H]1c1cccc(OC)c1	6140
CC(C)(O)C#Cc1ccc(CNC[C@H]2O[C@@H](n3cnc4c(=O)[nH]c(N)nc43)[C@H](O)[C@@H]2O)s1	6310
COc1ccc(C(=O)OCC(=O)NC(=O)CCSc2ccccc2)cc1	2520
Cc1ccc(-n2c(O)c(C=NCC3CCCO3)c(=O)[nH]c2=O)c(C)c1 (stereo not drawn)	6540
CS(=O)(=O)Nc1cccc(C2=NN(S(=O)(=O)c3ccccc3)C(c3cccs3)C2)c1 (stereo not drawn)	8170
CCCCc1c(-c2ccc(Br)cc2)ncn1CCc1ccccc1OC	5930
CNc1cc(-c2c(OC)cccc2OC)ncn1	3890
